These results are taken from PubChem BioAssay (NCATS).

SMILES strings stand for the structures. Several values for one entry are separate records, joined by “and”; a condition that tells them apart may be missing. Identical values can stand only once. Results filed as inconclusive are left out. Activity calls are given as the source filed them. Unless noted, the call rests on the fitted dose curve; in most records, active means well fitted curve in the direction sought with a large enough effect; inconclusive means small, poorly fitted or top-dose-only effect, or another doubt; inactive means no such curve, though single readings can be large; an effect the other way counts as inactive or inconclusive.

A short description of test [1]: qHTS Assay for Lipid Storage Modulators (AID 1519; calls by dose curve; on activity change, negative = inhibition: on the % scale 0 is the no-effect control and ±100 the full control effect). The conditions noted are these: Drosophila S3 cells, BODIPY lipid droplet/cell ratio, laser cytometry, cells loaded with oleic acid. The essentials: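 Cells seeded at 5,000 per well were treated with compounds over a concentration series and loaded with oleic acid (400 uM, as added). Lipid droplet fluorescence (488 nm excitation, 500-530 nm channel) was read by laser-scanning cytometry and normalized to 20 uM Triacsin C.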
(In general: In qHTS, concentration-response curves come from the screen itself.)

The target of test [2] is DNA repair nuclease/redox regulator APEX1 (Homo sapiens) (UniProt P27695). In words: qHTS Validation Assay for Inhibitors of the Human Apurinic/apyrimidinic Endonuclease 1 (APE1) (AID 1705;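 further: TAMRA fluorescence gain over two minutes as APE1 cuts a quenched THF abasic duplex; on the % scale 0 is the no-effect control and ±100 the full control effect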). The note with it: purified APE1 endonuclease activity, fluorescence, titration; series mostly up to 57.1 µM. In outline: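 Substrate: 50 nM final fluorophore/quencher THF-abasic duplex. Enzyme preincubated with compounds 15 min, RT. Progress derived from fluorescence difference, third minus first kinetic read.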

A short description of test [3]: Counterscreen for APE1 Inhibitors: Fluorescent Dye Displacement Validation Assay (AID 1707).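 Further: plate controls were ThO with dsDNA and no compound for no effect and ThO without dsDNA for full effect.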 The note with it: fluorescent dye displacement from DNA; series mostly up to 57.1 µM. The essentials: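 Reaction mixture of 250 nM Thiazole Orange and 50 nM double-stranded abasic-site DNA was dispensed, compounds were pin-transferred, and fluorescence was read at endpoint (480 nm ex, 540 nm em). Reduced fluorescence indicated dye displacement by DNA binding.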
In general terms: Counterscreens check selectivity or assay interference.

The target in test [4] is Endonuclease 4 (Escherichia coli (strain K12)) (UniProt P0A6C1). In words: Counterscreen for APE1 Inhibitors: qHTS Validation Assay for Inhibitors of Endonuclease IV (AID 1708). Further: on the % scale 0 is the no-effect control and ±100 the full control effect. The conditions noted are these: E. coli endonuclease IV, DNA cleavage fluorescence; series mostly up to 57.1 µM. The essentials: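 Conditions: 2 nM enzyme, 50 nM TAMRA/BHQ-2 substrate, pH 7.5 Tris buffer with 2 mM MgCl2, RT. Compound preincubation 15 min; readout three fluorescence reads 60 s apart, third-minus-first.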

Test [5] in a line: qHTS for differential inhibitors of proliferation of Plasmodium falciparum line GB4 (AID 1816).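 Further: parasite growth measured after 72 h incubation.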 Further: potency means the concentration at half of the fitted maximal effect.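 On activity change, negative = inhibition: 0% = vehicle DMSO and -100% = reference inhibitor.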 The conditions noted are these: Potency: Plasmodium falciparum GB4 proliferation inhibition; series mostly up to 28.7 µM.
Test [6] can be described thus: qHTS for differential inhibitors of proliferation of Plasmodium falciparum line 3D7 (AID 1876). Further: potency means the concentration at half of the fitted maximal effect. The note with it: P. falciparum 3D7 proliferation inhibition; series mostly up to 28.7 µM.
The nature of test [7]: qHTS for differential inhibitors of proliferation of Plasmodium falciparum line D10 (AID 1877).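 Further: parasites grown with compound for 72 h before DNA staining; plate controls were vehicle wells for no effect and reference inhibitor wells for full effect.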 The conditions noted are these: series mostly up to 28.7 µM.
Test [8] can be described thus: qHTS for differential inhibitors of proliferation of Plasmodium falciparum line W2 (AID 1883).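 Further: parasites grown with compound for 72 h before lysis and staining.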 Further: potency means the concentration at half of the fitted maximal effect.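 On activity change, negative = inhibition: 0% = vehicle wells and -100% = control inhibitor wells.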 The note with it: Potency: Plasmodium falciparum W2 proliferation inhibition; series mostly up to 28.7 µM.
A short description of test [9]: qHTS for differential inhibitors of proliferation of Plasmodium falciparum line HB3 (AID 1886).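 Further: parasites grown with compound for 72 h before SYBR Green readout; plate controls were vehicle for no effect and reference inhibitor for full effect.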 The conditions noted are these: Potency: Plasmodium falciparum HB3 proliferation inhibition; series mostly up to 28.7 µM.
Test [10] has as its target Ferritin light chain (Equus caballus) (UniProt P02791). In words: qHTS Validation Assay for Identification of Novel General Anesthetics (AID 2323). Further: on the % scale 0 is the no-effect control and ±100 the full control effect. The note with it: horse apoferritin, anesthetic-site fluorescent probe displacement; series mostly up to 76.9 µM. In outline:
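Normalized fluorescence response, scaled between free 1-AMA and 1-AMA/apoferritin complex, fitted to a four-parameter Hill equation for concentration-effect values. Binding mix: 10 uM horse-spleen apoferritin, 50% saturated 1-AMA in PBS; read 380/535 nm after 10 min.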

Test [11] addresses ATP-dependent DNA helicase Q1 (Homo sapiens) (UniProt P46063). Kind of test: qHTS Validation Assay for Inhibitors of RecQ-Like Dna Helicase 1 (RECQ1) (AID 2353).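 Further: plate controls were DMSO vehicle for no effect and enzyme-free control for full effect.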 The conditions noted are these: recombinant RECQ1 helicase DNA unwinding assay; series mostly up to 25.6 µM. In outline:
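RECQ1T1 50 nM; forked duplex (20 bp + 30-nt ss tails) 200 nM, ATP 2 mM final; pH 8.0, 2 mM MgCl2, 2.5 ug/ml poly(dI-dC); 15 min compound preincubation; discontinuous kinetic read over 2 h at RT.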

Test [12] can be described thus: qHTS for differential inhibitors of proliferation of Plasmodium falciparum line 7G8 (AID 1815).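 Further: parasite growth measured after three days of incubation; plate controls were vehicle wells for no effect and reference inhibitor wells for full effect.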 The note with it: Plasmodium falciparum 7G8 proliferation inhibition; series mostly up to 28.7 µM.
A short description of test [13]: qHTS for differential inhibitors of proliferation of Plasmodium falciparum line Dd2 (AID 1882).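 Further: plate controls were DMSO vehicle for no effect and 0.29 µM artemisinin for full effect; nearly all actives have a fitted effect of over 65% in size.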 The conditions noted are these: Potency: Plasmodium falciparum Dd2 proliferation inhibition; series mostly up to 28.7 µM. In outline:
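SYBR Green DNA fluorescence (ex 485, em 535 nm) after overnight lysis quantifies parasite growth; compound exposure lasted 72 h at 37 C on infected red cells at 2.5% hematocrit, 0.3% parasitemia (final). Artemisinin 0.29 uM and vehicle wells define normalization.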

Test [14] is described as follows: qHTS Assay for Modulators of Human Peripheral Myelin Protein 22 (PMP22) Expression/Activity (AID 1967; active means well fitted curve in the direction sought with a large enough effect in the signal ratio; the % refers to the signal ratio;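 further: 0% = untreated cells and 100% end not stated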). The note with it: Cell-based PMP22 reporter, dual-color luciferase ratio, 0% = compound-free control cells, mouse Pmp22 promoter in mouse Schwann cells; series mostly up to 115 µM. In outline: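 Engineered MSC80 cells, Pmp22-promoter green and EF-alpha red luciferase reporters; 24h compound treatment at 37 °C. Concentration-response fits on green, red and ratio signals, each overlap-corrected, with %Activity normalized to untreated wells.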

The target of test [15] is alpha-glucosidase (Oryza sativa, rice) (UniProt Q653V4). In words: Counterscreen for Glucocerebrosidase Inhibitors: qHTS Assay for Rice alpha-Glucosidase at pH 5.0 (AID 997).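 Further: 0% = full activity with enzyme and -100% = basal without enzyme.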 The note with it: rice alpha-glucosidase enzyme activity; series mostly up to 76.9 µM. The essentials: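 Endpoint fluorogenic assay at pH 5.0: compounds (0.7 nM to 77 uM) titrated against 4 nM rice enzyme and 400 uM 4-MU-alpha-glucoside for 20 min at room temperature; NaOH/glycine stop, read ex 365/em 440 nm, Hill-fitted AC50.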

The nature of test [16]: Validation of Assay for Modulators of Lamin A Splicing (AID 1459; active means well fitted curve in the direction sought with a large enough effect in the signal ratio; the % refers to the signal ratio;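 further: cells exposed to compound for two days before reading; 0% is about no effect; ratio rise marks activators and ratio drop marks inhibitors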). The conditions noted are these: Lamin A splicing dual RFP/GFP fluorescence reporter; series mostly up to 9.22 µM. In outline:
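Dual-reporter HeLa S3 line (lamin A-EGFP minigene, DsRed2) treated with compounds 48 hrs, 0.5% DMSO final. Endpoint: EGFP/DsRed2 total intensity ratio from laser-scanning microplate cytometry.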

Setting [17] is: measured here: cell count channel max response.
Setting [18] is: measured here: lipid channel max response.

Chain of Ferritin light chain (Equus caballus) (P02791 2-175 limits assumed): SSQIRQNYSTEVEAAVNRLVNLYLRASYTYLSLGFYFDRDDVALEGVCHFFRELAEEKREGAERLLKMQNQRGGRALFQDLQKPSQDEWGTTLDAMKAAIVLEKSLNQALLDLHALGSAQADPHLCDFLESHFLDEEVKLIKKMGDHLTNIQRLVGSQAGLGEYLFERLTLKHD
Chain of DNA repair nuclease/redox regulator APEX1 (Homo sapiens) (P27695 whole entry, looked up): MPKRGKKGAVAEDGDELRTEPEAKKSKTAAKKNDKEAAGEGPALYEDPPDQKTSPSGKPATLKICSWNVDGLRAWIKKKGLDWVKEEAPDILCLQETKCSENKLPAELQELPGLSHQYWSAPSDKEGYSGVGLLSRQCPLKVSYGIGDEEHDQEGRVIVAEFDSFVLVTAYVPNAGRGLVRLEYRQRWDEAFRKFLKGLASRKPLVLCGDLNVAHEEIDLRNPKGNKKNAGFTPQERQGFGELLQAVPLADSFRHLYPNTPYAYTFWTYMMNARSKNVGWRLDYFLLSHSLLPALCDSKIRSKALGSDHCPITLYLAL
Chain of ATP-dependent DNA helicase Q1 (Homo sapiens) (P46063 whole entry, looked up): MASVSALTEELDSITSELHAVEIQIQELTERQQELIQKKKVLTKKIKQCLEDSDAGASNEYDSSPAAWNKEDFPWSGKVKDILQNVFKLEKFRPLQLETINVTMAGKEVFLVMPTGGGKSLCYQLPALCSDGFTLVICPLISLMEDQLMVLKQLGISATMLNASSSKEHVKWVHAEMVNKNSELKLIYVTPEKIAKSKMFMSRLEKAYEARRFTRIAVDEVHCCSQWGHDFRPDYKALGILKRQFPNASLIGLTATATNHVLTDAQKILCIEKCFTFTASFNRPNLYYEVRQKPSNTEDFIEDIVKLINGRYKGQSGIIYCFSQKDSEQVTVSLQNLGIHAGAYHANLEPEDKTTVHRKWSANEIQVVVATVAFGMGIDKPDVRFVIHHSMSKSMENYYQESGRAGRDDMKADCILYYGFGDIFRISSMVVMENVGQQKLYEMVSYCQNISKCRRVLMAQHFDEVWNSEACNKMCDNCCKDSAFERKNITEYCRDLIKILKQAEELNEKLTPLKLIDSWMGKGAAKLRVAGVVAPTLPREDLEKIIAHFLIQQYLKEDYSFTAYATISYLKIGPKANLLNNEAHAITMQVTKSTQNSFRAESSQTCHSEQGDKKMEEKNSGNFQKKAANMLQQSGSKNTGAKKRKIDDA

Turning to `CC1CNCCN1S(=O)(=O)c1cccc2cnccc12` (stereo unspecified), in test [1] (at 57.5 µM (top of the series)), the activity change, negative = inhibition was -0.941% (inactive). Further, the max response in test [1] (setting [17]) stood at 3.07%; in test [1] (setting [18]), 3.63%. In addition, the Potency entry in [2], in [3], in test [4], in [6], in test [7] and in test [9] was “inactive” in each case. The Potency entry in test [10] and in test [11] was “inactive” throughout. The Potency is 12.6 µM (active) in test [5] and 7.08 µM (active) in test [8].
Take `COc1ccc2c(c1)CCC1C2CC[C@@]2(C)C1CC[C@@H]2NCCCCCCN1C(=O)C=CC1=O` (stereo partly specified): the Potency result in [2], in [3], in [4], in test [12], in [5] and in test [6] was “inactive” throughout. Further, the Potency result in test [7], in test [13], in test [8], in [9] and in [10] was “inactive” throughout. Further, the outcome in test [14] was inactive.
On to `NC1(C(=O)O)CC1`, for which, in test [15], the molecule was called inactive. In [1] (at 57.5 µM (top of the series)), the activity change, negative = inhibition is 3.79% (inactive). Also, the figures for the max response in test [1] (setting [17]) and in [1] (setting [18]) were 18.9% and 25.1%, respectively. Further, the Potency result in test [2], in [3], in [4], in test [13], in test [10] and in [11] was “inactive” throughout. The Potency was 11.2 µM (active) in [6] and 12.6 µM (active) in test [8].
Take `CC(C)NC[C@H](O)COc1ccc(CC(N)=O)cc1`: the outcome in test [15] was inactive. Also, the activity change, negative = inhibition is -3.22% (inactive) and -3.29% (inactive) in test [1] (at 25.7 µM (top of the series)); 0.49% (inactive) and -5.77% (inactive) in test [1] (at 57.5 µM (top of the series)). The results for the max response in test [1] (setting [17]) and in test [1] (setting [18]) were -3.12% [middle of 4 runs] and -2.86% [middle of 4 runs], respectively. The Potency entry in test [2], in [3], in [12], in test [5], in test [6] and in test [7] was “inactive” in each case. In addition, the Potency result in test [13], in test [8], in [9], in test [10] and in [11] was “inactive” each time.
Take `CCOC(=O)C12CC1/C(=N/O)c1ccccc1O2` (stereo unspecified): the molecule was classed as inactive in [16]. The Potency entry in test [4], in [12], in test [5], in test [6], in test [7] and in test [13] was “inactive” in each case. The Potency result in [8], in [9], in test [10] and in [11] was “inactive” throughout.
For `C[C@@]1(C2CCCC2)Cc2cc(OCC(=O)O)c(Cl)c(Cl)c2C1=O`, the Potency result in test [2], in [3], in [4], in test [12], in [5] and in test [6] was “inactive” each time. In addition, the Potency entry in [7], in test [13], in test [8], in test [9], in test [10] and in test [11] was “inactive” in each case. For the same molecule, in test [14], the outcome was inactive.
Turning to `CC(C)(CO)Cc1cc(C(C)(C)C)c(O)c(C(C)(C)C)c1`, the result in test [15] was inactive. For the same molecule, the activity change, negative = inhibition in [1] (at 57.5 µM (top of the series)) was -0.753% (inactive). Moreover, the max response in test [1] (setting [17]) is -30.7%; in [1] (setting [18]) it was -34%. The Potency entry in test [2], in [3] and in test [13] was “inactive” in each case. For the same molecule, the Potency in test [6] was 3.98 µM (active); in [8], 10 µM (active).
